About 1,300 (0.62%) of roughly 210,000 compounds were called active. This is one part of a sample in which actives are shown more often than they occur. Unmarked numbers belong to inactive results.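 How the source made its calls: active means inhibition of 40% or more; inactive means the rest.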

In this assay the target is Kallikrein-5 (Homo sapiens) (UniProt Q9Y337). Kind of assay: human KLK5 protease inhibitors, primary screen, biochemical, 1536-well (AID 873).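 Further: 0% = enzyme controls without compound and 100% = no-enzyme blanks.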 Particulars: recombinant hK5, fluorogenic AMC substrate cleavage; at 5 µM; hits give high values.
Sequence of Kallikrein-5 (Homo sapiens) (Q9Y337 67-293 limits assumed): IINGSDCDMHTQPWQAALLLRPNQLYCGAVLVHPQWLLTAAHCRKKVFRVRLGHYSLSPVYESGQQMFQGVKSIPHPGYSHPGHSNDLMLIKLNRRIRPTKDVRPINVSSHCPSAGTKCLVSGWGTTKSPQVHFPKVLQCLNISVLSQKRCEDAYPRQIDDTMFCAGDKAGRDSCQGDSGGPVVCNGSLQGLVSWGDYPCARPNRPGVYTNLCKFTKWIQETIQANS
Turning to `Cn1c2c(c(=O)n(C)c1=O)[C@@H]1c3c(ccc4ccccc34)OC[C@@H]1CO2`, the inhibition (commonly the drop in the measured response relative to a control, in per cent) is 21.4%. With `C=CCN(c1ccccc1C(=O)NCC(=O)OCC)S(=O)(=O)c1ccc(C)cc1` the figure was -3.06%; with `NC(=O)c1nsc(C(=O)N(CC(=O)NCc2ccc(F)cc2)Cc2ccco2)c1N`, 69.4% (active). In the case of `COc1ccccc1N1CCN(Cc2ccc(OC)c3ccccc23)CC1`, the inhibition was -4.66%.

Consider `CCOC(=O)/C(C#N)=C/c1cn(CCC(=O)O)nc1-c1ccc(Br)cc1`, for which the inhibition is 0.91%. For `O=C(CSc1nnc(-c2cccnc2)n1Cc1ccco1)c1ccc(Cl)cc1`, the inhibition was -15.7%. The same measure for `Clc1ccc2nc(-c3ccccc3)nc(C(Cl)Cl)c2c1`: 0.33%; for `CSc1ccccc1C(=O)Nc1cccc(C(C)=O)c1`: 45% (active); for `COc1ccc(CC2(CO)CCN(Cc3cnn(C)c3)CC2)cc1`: 5.76%. The same measure for `CC(C)c1ccc(NC(=S)NNc2ccc(Cl)c(C(=O)O)c2)cc1`: 5.6%; for `Cc1ccc(Oc2cnn(-c3ccccc3)c(=O)c2Br)cc1`: -20.9%; for `Cc1cccc(NC(=O)c2ccc([N+](=O)[O-])o2)c1`: -2.56%. The same measure for `CC(C)(C)C(=O)NNC(=O)c1ccc(Oc2cc(Cl)cc(Cl)c2)o1`: 4.32%; for `O=C(Nc1ccc(Cl)cc1)Nc1ccc(Oc2cccnc2)nc1`: 62.9% (active); for `O=C(O)c1ccccc1-c1ccccc1C(=O)Nc1cccc2ccccc12`: 3.53%. Consider `Cc1nnc(SCC(=O)N2CCc3ccccc3C2)s1`, for which the inhibition is 16.7%. Turning to `COc1cccc(C2Nc3cccc4cccc(c34)N2)c1`, the inhibition was -0.21%. Consider `Cc1ccc2c(N)c(C(=O)c3ccccc3)sc2n1`, for which the inhibition is 17.9%. For `COC(=O)c1cc(C(=O)OCC(=O)Nc2cc(C)on2)cc([N+](=O)[O-])c1`, the inhibition is 23.6%. The same measure for `O=C(O)/C=C/c1cn(Cc2ccccc2)nc1-c1cccs1`: -5.27%; for `O=C(c1cnn2ccccc12)N1CCc2ccccc21`: 68.7% (active); for `O=C(Cn1c[n+](CC(=O)c2ccc([N+](=O)[O-])cc2)cn1)c1ccc([N+](=O)[O-])cc1`: -1.7%. The same measure for `COc1cccc(NC(=O)CS(=O)(=O)c2cn(CC(=O)N3CCOCC3)c3ccccc23)c1`: -2.04%; for `O=C(Cc1ccccc1)N1N=C(c2ccncc2)CC1(O)C(F)(F)F` (stereo not drawn): -2.66%. The same measure for `COC(=O)c1oc2ccc(Br)cc2c1NC(C)=O`: 41.8% (active); for `Cc1ccc(S(=O)(=O)N(C)CC(=O)OCC(=O)Nc2ccccc2)cc1`: 2.05%; for `CCn1c2ccccc2c2cc(CC(N)=O)ccc21`: 0.83%.

As for `Cc1nnc(SCC(=O)N2CCOCC2)[nH]c1=O`, the inhibition was -13.7%.

The values above are taken from PubChem BioAssay AID873 (PCMD, 2007).
